Screen size: about 5,500 compounds; about 2,000 (36%) were called active. Not shown: some 18% with an inconclusive outcome. Rule as the data show it: active = normalized growth mostly below about 0.91 (no sharp cut-off); inconclusive = no clear call, values can overlap the other calls; inactive = mostly above about 0.92. The list shows a part of the results. Where a SMILES comes first, the peptide text is derived from it. Bridges are numbered along the chain shown (N, C = ends). [ ]: non-standard residue; d: D form. The star is where a group is joined. ξ: configuration not given here. ξDab(CH2SO3H) = NC(CCNCS(=O)(=O)O)C(=O)O; Heptanoyl(6-Me) = CC(C)CCCCC(=O)*; Dab = NCC[CH](N)C(=O)O
Test: chemical genetic growth profiling, strain panel (AID 1159580);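 also: tested at 20 µM; growth read once vehicle control cultures reached saturation at 30 °C; 1 = growth at the plate median or of vehicle wells; lower values mean less growth of the strain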
Settings: growth OD

Measured: normalized growth

CCC(C)C1NC(=O)C(CCNCS(=O)(=O)O)NC(=O)C(NC(=O)C(CCNCS(=O)(=O)O)NC(=O)C(NC(=O)C(CCNCS(=O)(=O)O)NC(=O)CCCCC(C)C)C(C)O)CCNC(=O)C(C(C)O)NC(=O)C(CCNCS(=O)(=O)O)NC(=O)C(CCNCS(=O)(=O)O)NC(=O)C(C(C)CC)NC1=O (configuration not stated) ({Heptanoyl(6-Me)}-[ξDab(CH2SO3H)]T[ξDab(CH2SO3H)][Dab][ξDab(CH2SO3H)]II[ξDab(CH2SO3H)][ξDab(CH2SO3H)]T; lactam 4-C; configuration not given here)
inactive: S. cerevisiae deletion strains, locus YJR075W, strain HOC1, hits give low values 1 | S. cerevisiae deletion strains, locus YKL009W, strain mrt4, hits give low values 0.986 | S. cerevisiae deletion strains, locus YKL068W, hits give low values 0.964 | S. cerevisiae deletion strains, locus YKL085W, strain MDH1 (second series), hits give low values 0.951 | S. cerevisiae deletion strains, locus YKL085W, strain MDH1, hits give low values 0.951 | S. cerevisiae deletion strains, locus YKL160W, strain elf1, hits give low values 1.02 | S. cerevisiae deletion strains, locus YKL190W, strain CNB1, hits give low values 0.969 | S. cerevisiae deletion strains, locus YKR001C, strain vps1, hits give low values 0.972 | S. cerevisiae deletion strains, locus YKR026C, strain gcn3, hits give low values 0.98 | S. cerevisiae deletion strains, locus YKR091W, strain srl3, hits give low values 0.98 | S. cerevisiae deletion strains, locus YLL001W, strain dnm1, hits give low values 0.994 | S. cerevisiae deletion strains, locus YLL026W, hits give low values 0.997 | S. cerevisiae deletion strains, locus YLL041C, strain sdh2, hits give low values 0.993 | S. cerevisiae deletion strains, locus YLR027C, strain aat2, hits give low values 0.995 | S. cerevisiae deletion strains, locus YLR039C, strain RIC1, hits give low values 0.962 | S. cerevisiae deletion strains, locus YLR058C, strain SHM2, hits give low values 0.988 | S. cerevisiae deletion strains, locus YLR102C, strain apc9, hits give low values 0.962 | S. cerevisiae deletion strains, locus YLR113W, strain HOG1, hits give low values 1.1 | S. cerevisiae deletion strains, locus YLR221C, strain rsa3, hits give low values 0.99 | S. cerevisiae deletion strains, locus YLR258W, strain gsy2, hits give low values 0.99 | S. cerevisiae deletion strains, locus YLR262C, strain YPT6 (second series), hits give low values 0.997 | S. cerevisiae deletion strains, locus YLR262C, strain YPT6, hits give low values 0.992 | S. cerevisiae deletion strains, locus YLR268W, strain sec22, hits give low values 0.978 | S. cerevisiae deletion strains, locus YLR320W, strain mms22, hits give low values 0.96 | S. cerevisiae deletion strains, locus YLR330W, strain CHS5, hits give low values 0.968 | S. cerevisiae deletion strains, locus YLR342W, strain FKS1 (second series), hits give low values 1.02 | S. cerevisiae deletion strains, locus YLR342W, strain FKS1, hits give low values 1 | S. cerevisiae deletion strains, locus YLR357W, strain rsc2, hits give low values 0.963 | S. cerevisiae deletion strains, locus YLR370C, strain arc18, hits give low values 0.979 | S. cerevisiae deletion strains, locus YLR371W, strain rom2, hits give low values 0.962 | S. cerevisiae deletion strains, locus YLR384C, strain iki3, hits give low values 0.998 | S. cerevisiae deletion strains, locus YLR418C, strain cdc73, hits give low values 0.989 | S. cerevisiae deletion strains, locus YML016C, strain PPZ1, hits give low values 0.978 | S. cerevisiae deletion strains, locus YML032C, strain rad52, hits give low values 0.963 | S. cerevisiae deletion strains, locus YML120C, strain ndi1, hits give low values 0.971 | S. cerevisiae deletion strains, locus YML124C, strain tub3, hits give low values 0.964 | S. cerevisiae deletion strains, locus YMR058W, strain fet3, hits give low values 0.987 | S. cerevisiae deletion strains, locus YMR078C, strain ctf18, hits give low values 0.976 | S. cerevisiae deletion strains, locus YMR125W, strain sto1, hits give low values 0.973 | S. cerevisiae deletion strains, locus YMR129W, hits give low values 0.979 | S. cerevisiae deletion strains, locus YMR205C, strain PFK2, hits give low values 0.958 | S. cerevisiae deletion strains, locus YMR223W, strain ubp8, hits give low values 0.99 | S. cerevisiae deletion strains, locus YMR231W, strain pep5, hits give low values 0.987 | S. cerevisiae deletion strains, locus YMR263W, strain SAP30, hits give low values 0.985 | S. cerevisiae deletion strains, locus YMR307W, strain GAS1, hits give low values 1.12 | S. cerevisiae deletion strains, locus YNL067W, strain RPL9B, hits give low values 0.991 | S. cerevisiae deletion strains, locus YNL071W, strain lat1, hits give low values 0.981 | S. cerevisiae deletion strains, locus YNL128W, strain TEP1, hits give low values 0.971 | S. cerevisiae deletion strains, locus YNL153C, strain GIM3, hits give low values 0.987 | S. cerevisiae deletion strains, locus YNL183C, strain NPR1, hits give low values 0.935 | S. cerevisiae deletion strains, locus YNL209W, strain ssb2, hits give low values 1.02 | S. cerevisiae deletion strains, locus YNL233W, strain BNI4, hits give low values 0.996 | S. cerevisiae deletion strains, locus YNL248C, strain rpa49, hits give low values 1.02 | S. cerevisiae deletion strains, locus YNL250W, strain rad50, hits give low values 0.95 | S. cerevisiae deletion strains, locus YNL271C, strain bni1, hits give low values 0.963 | S. cerevisiae deletion strains, locus YNL298W, strain CLA4, hits give low values 0.974 | S. cerevisiae deletion strains, locus YNL307C, strain MCK1, hits give low values 0.982 | S. cerevisiae deletion strains, locus YNL322C, strain KRE1 (second series), hits give low values 0.983 | S. cerevisiae deletion strains, locus YNL322C, strain KRE1, hits give low values 0.972 | S. cerevisiae deletion strains, locus YNR049C, strain mso1, hits give low values 0.994 | S. cerevisiae deletion strains, locus YNR052C, strain pop2, hits give low values 0.968 | S. cerevisiae deletion strains, locus YOL006C, strain TOP1, hits give low values 1.02 | S. cerevisiae deletion strains, locus YOL012C, strain htz1 0.945 | S. cerevisiae deletion strains, locus YOL147C, strain pex11, hits give low values 0.982 | S. cerevisiae deletion strains, locus YOR001W, strain rrp6, hits give low values 0.961 | S. cerevisiae deletion strains, locus YOR061W, strain CKA2, hits give low values 0.978 | S. cerevisiae deletion strains, locus YOR069W, strain VPS5, hits give low values 0.983 | S. cerevisiae deletion strains, locus YOR070C, strain gyp1, hits give low values 0.996 | S. cerevisiae deletion strains, locus YOR080W, strain dia2, hits give low values 0.984 | S. cerevisiae deletion strains, locus YOR083W, strain WHI5, hits give low values 0.987 | S. cerevisiae deletion strains, locus YOR106W, strain vam3, hits give low values 1.03 | S. cerevisiae deletion strains, locus YOR136W, strain idh2, hits give low values 0.966 | S. cerevisiae deletion strains, locus YOR144C, strain elg1, hits give low values 0.962 | S. cerevisiae deletion strains, locus YOR184W, strain ser1, hits give low values 1.01 | S. cerevisiae deletion strains, locus YOR231W, strain MKK1, hits give low values 0.998 | S. cerevisiae deletion strains, locus YOR265W, strain rbl2, hits give low values 0.998 | S. cerevisiae deletion strains, locus YOR270C, strain vph1, hits give low values 0.834 | S. cerevisiae deletion strains, locus YOR290C, strain snf2, hits give low values 1.01 | S. cerevisiae deletion strains, locus YOR316C, strain cot1, hits give low values 0.947 | S. cerevisiae deletion strains, locus YPL051W, strain arl3, hits give low values 1 | S. cerevisiae deletion strains, locus YPL055C, strain LGE1, hits give low values 0.991 | S. cerevisiae deletion strains, locus YPL078C, strain atp4, hits give low values 0.998 | S. cerevisiae deletion strains, locus YPL106C, strain sse1, hits give low values 0.941 | S. cerevisiae deletion strains, locus YPL240C, strain hsp82, hits give low values 0.988 | S. cerevisiae deletion strains, locus YPL241C, strain CIN2, hits give low values 0.974 | S. cerevisiae deletion strains, locus YPL256C, strain CLN2, hits give low values 1.06 | S. cerevisiae deletion strains, locus YPR119W, strain clb2, hits give low values 0.955 | S. cerevisiae deletion strains, locus YPR141C, strain kar3, hits give low values 0.937 | S. cerevisiae deletion strains, locus YPR163C, strain tif3, hits give low values 0.971 | S. cerevisiae deletion strains, locus YPR167C, strain met16, hits give low values 0.945 | S. cerevisiae deletion strains, strain wtn01, hits give low values 0.973 | S. cerevisiae strains, strain wild type, hits give low values 0.98

— PubChem BioAssay AID1159580 (chemical genetic matrix, 2015)
